High-throughput results deposited in PubChem by National Center for Advancing Translational Sciences (NCATS).
Hits are enriched below; roughly 3.6% of the tested compounds scored in any of these assays.
ERK AVP block: blocks ERK signaling stimulated by vasopressin; HEK293-V1b, vasopressin-stimulated pERK AlphaScreen; Potency, µM (highest dose often 57.5 µM), for inactives: top-dose activity, negative = inhibition, hits mostly inhibitors; hit rate 0.99% among 72,000; note: % is set by controls: 0 for no effect and ±100 for the full control effect; nearly all actives have a fitted effect of over 55% in size
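Overnight-seeded V1b-HEK293 cells in 1% FBS got compound, then vasopressin (25 nM final, 5 min, 37C), then lysis buffer. AlphaScreen detection of phospho-ERK; activity normalized to basal and full-stimulation controls.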
CRE Fsk mod: CRE-bla signaling modulation under forskolin stimulation. CHO CRE-bla reporter (cAMP response element driving beta-lactamase), forskolin EC10, beta-lactamase ratio. Potency, µM (titrated, usually from 38.2 µM), for inactives: at the top dose activity change, negative = inhibition, hits mostly activators. hit rate 2.5% among 71,000. AID 662; active = well fitted activation curve with a large enough effect in the signal ratio, with a control signal flat, not every such curve was filed as active; inconclusive = small, poorly fitted or top-dose-only effect, or effect the other way, or a change in a side signal; the % refers to the signal ratio; note: % of control where 0% means no effect
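CRE-bla CHO cells stimulated with EC10 NKH 477 (water-soluble forskolin) and compound titrations, 3 h at 37C; beta-lactamase read with CCF4 after 2 h at room temperature. Activity from 460/530 nm emission ratio, AC50 values for positive or negative modulation.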
HEK293 cAMP ctrl: parental HEK293 cAMP activation (counter-screen); parental HEK293 CNG cAMP sensor, membrane potential fluorescence; Potency, µM (series often up to 57.1 µM), for the others: at the top dose activation, hits mostly activators; hit rate 2.5% among 73,000; AID 938; note: % of control where 0% means no effect; nearly all actives have a fitted effect of over 55% in size
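Parental HEK 293 cells stably expressing a modified CNG channel (no TSHR) report cAMP rise as membrane depolarization. Membrane potential dye with 100 uM RO 20-1724 was loaded for 60 min at room temperature, then compound added for 30 min; fluorescence read at 590 nm.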
TSHR agonist: activates the human thyroid stimulating hormone receptor; HEK293-CNG-TSHR cells (CNG channel as cAMP sensor), membrane potential dye, cAMP; Potency, µM (series often up to 57.1 µM), inactives show at the top dose activation, actives largely listed as activators; hit rate 0.48% among 73,000; P16473; active = well fitted activation curve with a large enough effect in the main read-out, with a control signal flat, not every such curve was filed as active; inconclusive = small, poorly fitted or top-dose-only effect, or a change in a side signal; inactive = no such curve, though single readings can be large or run the other way; % of control where 0% means no effect;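 note: the control signal comes from parental cells without the receptor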
Target sequence (P16473 whole entry, looked up): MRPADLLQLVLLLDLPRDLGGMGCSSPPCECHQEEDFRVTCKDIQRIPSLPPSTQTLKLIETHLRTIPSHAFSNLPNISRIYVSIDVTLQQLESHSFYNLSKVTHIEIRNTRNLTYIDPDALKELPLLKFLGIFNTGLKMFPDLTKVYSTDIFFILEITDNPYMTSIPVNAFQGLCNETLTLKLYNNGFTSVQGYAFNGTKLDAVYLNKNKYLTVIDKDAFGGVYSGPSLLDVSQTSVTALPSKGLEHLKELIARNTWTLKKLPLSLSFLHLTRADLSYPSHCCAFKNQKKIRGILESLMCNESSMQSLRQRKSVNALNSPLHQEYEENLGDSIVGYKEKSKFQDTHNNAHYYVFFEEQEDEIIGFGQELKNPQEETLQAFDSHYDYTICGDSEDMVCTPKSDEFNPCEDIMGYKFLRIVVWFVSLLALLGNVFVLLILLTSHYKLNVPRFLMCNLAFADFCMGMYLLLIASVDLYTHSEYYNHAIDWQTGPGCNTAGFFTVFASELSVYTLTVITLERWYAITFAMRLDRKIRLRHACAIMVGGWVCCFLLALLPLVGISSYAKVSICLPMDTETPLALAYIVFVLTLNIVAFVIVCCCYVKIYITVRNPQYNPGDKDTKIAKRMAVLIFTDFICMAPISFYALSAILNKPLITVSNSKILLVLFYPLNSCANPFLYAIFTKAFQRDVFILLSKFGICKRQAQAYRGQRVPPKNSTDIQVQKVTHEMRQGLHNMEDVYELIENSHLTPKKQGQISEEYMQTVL
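HEK 293 cells stably expressing TSHR and a cAMP-gated CNG channel; parental CNG-only cells as counterscreen. Cells preloaded 60 min with membrane potential dye plus 100 uM RO 20-1724, then compound 30 min; fluorescence read at 590 nm.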
IkB sig inh: suppresses IkB signaling in ABC-DLBCL reporter cells; hit rate 0.04% among 110,000; Potency, µM (highest dose often 57.1 µM), for the others: at the top dose IkBa stabilization activation; ABC-DLBCL IkBa-CBG/CBR dual luciferase ratio, 4 h; response scale: scaled: untreated 0%, proteasome inhibitor 100%; AID 445; active = well fitted curve in the direction sought with a large enough effect in the signal ratio, not every such curve was filed as active; inconclusive = small, poorly fitted or top-dose-only effect, or a change in a side signal; the % refers to the signal ratio;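 note: the direction sought is a rising ratio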
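Luminescence ratio of IκBα-fused green versus native red beetle luciferase in OCI-Ly3 cells, 4 h post-doxycycline with compound; red signal alone, scaled from basal (0%) to zero light (-100%), flagged nonspecific or cytotoxic effects.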
The depositor's hits bear a star; u = inconclusive; x = no result shown; [ ] = dose if it differs, or a comment. Unless noted, calls come from the whole dose curve; as a rule, active = well fitted curve in the direction sought with a large enough effect; inconclusive = small, poorly fitted or top-dose-only effect, or another doubt; inactive = no such curve, though single readings can be large; an effect the other way counts as inactive or inconclusive. Potency is the fitted concentration of half-maximal effect.

SMILES	ERK AVP block	CRE Fsk mod	HEK293 cAMP ctrl	TSHR agonist	IkB sig inh
O=C(c1ccc(-c2ccccc2)cc1)N1CCN(c2ncccn2)CC1	4%	u	25µM*	u	1%
Cc1ccc2nc3c(cc(C(N)=S)c(=N)n3CCCOC(C)C)c(=O)n2c1	-11%	10µM*	-24%	-25%	2%
CCn1cc(C(=O)NCCCOC)c(=O)c2cc(S(=O)(=O)N(C)C)ccc21	u	16%	18%	-1%	-3%
Cc1ccc2nc3c(cc(C(=O)NCc4ccccc4)c(=N)n3CCCn3ccnc3)c(=O)n2c1	8%	u	3%	-8%	-1%
N#Cc1nc(COc2ccccc2)oc1N1CCCCC1	-9%	16%	u	u	-3%
CCCN1Cc2cccc(C(=O)Nc3ccc4c(c3)OCCO4)c2C1=O	u	13µM*	-3%	3%	-4%
CCOC(=O)C1=C(C)NC(=O)NC1C (stereo unspecified)	-9%	2%	0%	4%	-2%
CCCCOc1ncnc2c1[nH]c1ccc(F)cc12	-17%	1µM*	u	u	0%
O=C(Cc1cn2ccsc2n1)Nc1ccccc1Oc1ccccc1	-13%	-10%	25%	-5%	0%
Cc1ccc(N2CC(C(=O)N3CCN(c4ccccc4)CC3)CC2=O)cc1 (stereo unspecified)	-6%	u	-16%	x	-1%
Cc1sc2ncnc(SCC(=O)NC(=O)NCc3ccco3)c2c1C	17%	13µM*	9%	-1%[11.4 µM]	0%
CCC1C(C#N)=C(N)OC2=C1C(=O)CC(C)(C)C2 (stereo unspecified)	17%	u	0%[11.4 µM]	x	2%
O=C1C(Cl)=C(Nc2ccc(S(=O)(=O)Nc3ccccn3)cc2)C(=O)c2ccccc21	-26%[11.5 µM]	-4%[7.6 µM]	-3%[11.4 µM]	-2%[11.4 µM]	6.3µM*
Cc1nc2cnc(Nc3ccccc3)nc2n(CCC#N)c1=O	-1%	u	u	u	1%[11.4 µM]
CC1N=C2c3ccccc3N=C(SCc3cc(=O)n4ccccc4n3)N2C1=O (stereo unspecified)	20%	13µM*	2%	-2%	-2%
COc1ccc(OC)c(NC(=O)c2cc3sccc3n2C)c1	-14%	11%	25µM*	u	6%
Cn1nnnc1SCC(=O)Nc1ccc(Br)cc1Cl	-2%	-8%	4%	2%	-1%
Cc1cccn2c(=O)c3cc(C(=O)NCCCN4CCOCC4)n(C)c3nc12	x	18%	2%	2%[11.4 µM]	1%
Brc1ccccc1C1=Nn2c(nnc2-c2ccccc2)SC1	-15%	-3%	u	u	2%
CCCCn1c(=N)n(CC(O)COc2ccc(C)cc2)c2ccccc21 (stereo unspecified)	-9%	-12%	16µM*	u	u
Cn1c(N)c(C(=O)COC(=O)Cc2ccsc2)c(=O)n(C)c1=O	4%	u	-9%	-3%	2%
COc1ccc(NC(=O)c2ccco2)c(OC)c1	-3%	-3%	1%	5%	0%
Cn1nc(-c2ccc(N3CCOCC3)c(NC(=O)COc3ccccc3)c2)c2ccccc2c1=O	-19%	u	10%	10µM*	6%
CCNc1oc(COc2cccc(C)c2)nc1C#N	-8%	3%	u	u	0%
COc1ccc(CN(C(=O)CN2C(=O)COc3ccccc32)C2CCCC2)c(OC)c1	-3%	18%	20µM*	u	u
SMILES	ERK AVP block	CRE Fsk mod	HEK293 cAMP ctrl	TSHR agonist	IkB sig inh
Cc1ccc(-c2nnc(CSc3nnc4c5c(C)c(C)sc5nc(C(C)C)n34)o2)cc1	-6%	3%	22%	13%	4%
O=C(CSc1nnc(C2COc3ccccc3O2)o1)Nc1nccs1 (stereo unspecified)	-3%	-10%	0%	10%	8%
COc1ccc(-c2nc(CSCC(=O)NCc3ccc4c(c3)OCO4)c(C)o2)cc1OC	32µM*	u	14%	8%	u
CN(C)c1ncc2nc(CCc3ccccc3)c(=O)n(-c3ccccc3)c2n1	73%	5µM*	u	u	-4%[11.4 µM]
COC(=O)[C@@]1(Cc2ccc(OC)cc2)[C@H]2c3cc(C(=O)N4CCCC4)n(Cc4ccc(S(C)(=O)=O)cc4)c3C[C@H]2CN1C(=O)c1ccccc1	-3%	-16%	20µM*	u	x
CCc1nc2c(c(=O)[nH]1)C1(CCCC1)Cc1ccccc1-2	-5%	u	8%	-14%	1%
CC1CCCCN1CCNC(=O)Cn1nc(-c2ccccc2)ccc1=O (stereo unspecified)	1%	u	4%	17%	-1%
Cc1c(S(=O)(=O)Nc2cccc(Cl)c2)c(=O)n(C)c(=O)n1C	x	2µM*	9%	7%	-1%
Cc1ccc(-c2nnc(N3CCN(C(=O)CN4C(=O)c5ccccc5C4=O)CC3)c3ccccc23)cc1	-7%	-2%	14%	19%	1%
O=C(O)CCCSc1ccccc1	20%[11.5 µM]	0%[7.6 µM]	4%[11.4 µM]	0%[11.4 µM]	-3%[11.4 µM]
CCOC(=O)c1cnc(-n2nc(C)cc2C)nc1NC(C)c1ccccc1 (stereo unspecified)	-11%	16%	25µM*	u	u
COc1ccccc1CNC(=O)c1ccc(-c2nc(CS(=O)c3ccccc3)c(C)o2)cc1 (stereo unspecified)	x	x	x	x	1%
c1ccc(-c2csc(N3CCN(c4ccccn4)CC3)n2)cc1	16µM*	-9%	12%	16%	u
CCC(Sc1nc2c(cnn2-c2ccc(Cl)cc2)c(=O)[nH]1)C(=O)OC (stereo unspecified)	x	3.2µM*	u	u	3%
COC(=O)C(C#N)c1nc2ccccc2nc1N1CCCC1 (stereo unspecified)	u	10µM*	9%	0%	-3%
CCc1nc2cc(C)nn2c2nc3ccccc3n12	-13%	3.2µM*	20%	24%	0%
Cc1cnc(CNc2ncncc2-c2ccccc2C#N)cn1	2%	-4%	-3%	2%	0%[11.4 µM]
CC1CCc2nc3ccc(S(=O)(=O)N4CCC(C(=O)NCc5ccccc5Cl)CC4)cc3c(C(=O)O)c2C1 (stereo unspecified)	x	x	x	x	-1%
CCC(C)Sc1nc2c(cnn2-c2ccc(C)cc2)c(=O)[nH]1 (stereo unspecified)	x	1.6µM*	0%	-5%[11.4 µM]	-3%
COc1nc(Nc2ccc(O)cc2)nc(OC(C(F)(F)F)C(F)(F)F)n1	2µM*	25%	-1%	8%[11.4 µM]	2%
Cc1noc(C)c1CN1C(=O)NC(Cc2ccccc2)(Cc2ccccc2)C1=O	5%	u	0%	25µM*	5%
